Measured potencies and affinities stand elsewhere. Active and inactive are the calls of the source.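 Rule for the calls: active = fitted half-maximal dose no more than twice the top valid tested dose, for compounds that lower signal; inconclusive = fit invalid, or curve flat with activity between -70 and -30; inactive = potency past limit, curve flat within ±30, or signal increasing.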
The compounds below were run against NAD-dependent protein deacylase sirtuin-5, mitochondrial (Homo sapiens) (UniProt Q9NXA8) (assay: SIRT5 deacylase inhibitors, dose response, biochemical, fluorescence imaging, cherry-pick, set 6 (AID 720597;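 note: lower AMC signal can also come from blocking the trypsin step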)). Conditions: Purified SirT5, succinyl-peptide-AMC/trypsin fluorescence; series mostly up to 15 µM.
Chain of NAD-dependent protein deacylase sirtuin-5, mitochondrial (Homo sapiens) (Q9NXA8 whole entry, looked up): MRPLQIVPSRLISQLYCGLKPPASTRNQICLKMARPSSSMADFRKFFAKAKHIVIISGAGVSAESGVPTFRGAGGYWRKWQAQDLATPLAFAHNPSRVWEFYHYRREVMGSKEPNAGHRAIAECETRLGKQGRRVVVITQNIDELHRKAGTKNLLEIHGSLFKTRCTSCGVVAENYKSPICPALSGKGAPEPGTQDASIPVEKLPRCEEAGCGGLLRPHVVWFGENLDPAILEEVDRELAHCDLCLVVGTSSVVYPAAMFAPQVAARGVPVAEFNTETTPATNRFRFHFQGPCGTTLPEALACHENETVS

outcome, inactive:
COc1ccc(C#Cc2ccc([C@H]3[C@@H](CO)N4C(=O)CN(C(=O)c5cccnc5)C[C@@H]34)cc2)cc1
O=C(NCC[C@@H]1CC[C@@H](NS(=O)(=O)c2ccc(Cl)cc2)[C@H](CO)O1)c1ccccc1F
CCCN1C[C@H](C)[C@@H](OC)CN(C)C(=O)c2cc(NS(=O)(=O)c3ccccc3)ccc2OC[C@H]1C
COc1ccccc1S(=O)(=O)N(C)C[C@H]1Oc2cc(C#CCC(C)C)ccc2S(=O)(=O)N([C@H](C)CO)C[C@@H]1C
COc1ccccc1-c1ccc2c(c1)O[C@@H](CN(C)S(=O)(=O)c1ccccc1)[C@H](C)CN([C@H](C)CO)S2(=O)=O
COc1ccc(S(=O)(=O)N[C@H]2C=C[C@@H](CC(=O)NCCc3ccncc3)O[C@H]2CO)cc1
COc1cccc(NC(=O)N2CC(=O)N3[C@H](C2)[C@@H](c2ccc(C#CCC4CCCC4)cc2)[C@@H]3CO)c1
COc1ccc(S(=O)(=O)N2CCCCN3[C@H](CO)[C@H](c4ccc(C#CC(C)C)cc4)[C@H]3C2)cc1
C[C@@H]1CN([C@H](C)CO)C(=O)c2cc(N(C)C)ccc2O[C@H]1CN(C)S(=O)(=O)c1ccccc1
Cc1ccc(S(=O)(=O)N(C)C[C@@H]2OCCCC[C@H](C)Oc3ccc(NS(=O)(=O)c4ccc(Cl)cc4)cc3C(=O)N([C@@H](C)CO)C[C@H]2C)cc1
Cc1ccc(S(=O)(=O)Nc2ccc3c(c2)C(=O)N([C@@H](C)CO)C[C@H](C)[C@@H](CN(C)Cc2ccc(C(F)(F)F)cc2)OCCCC[C@H](C)O3)cc1
C[C@@H]1CCCCO[C@@H](CN(C)CC2CCCCC2)[C@@H](C)CN([C@@H](C)CO)C(=O)c2cc(NS(=O)(=O)c3ccc(F)cc3)ccc2O1
COc1ccc(C#Cc2ccc([C@@H]3[C@@H](CO)N4C(=O)CN(C(=O)c5cccnc5)C[C@H]34)cc2)cc1
Cc1ccc(S(=O)(=O)N(C)C[C@@H]2OCCCC[C@H](C)Oc3ccc(NS(=O)(=O)c4ccccc4)cc3C(=O)N([C@H](C)CO)C[C@@H]2C)cc1
CCN(C[C@@H]1[C@@H](c2ccccc2)[C@H](CO)N1C(=O)C1CC1)C(=O)NC1CCCC1
COc1ccc(CN2C[C@@H](O)COC[C@H]3O[C@H](CC(=O)NCCN4CCCC4)CC[C@@H]32)cc1
Cc1ccc(S(=O)(=O)Nc2ccc3c(c2)C(=O)N([C@H](C)CO)C[C@H](C)[C@@H](CN(C)Cc2ccc(Cl)c(Cl)c2)OCCCC[C@H](C)O3)cc1
C[C@H](CO)N1C[C@H](C)[C@@H](CN(C)Cc2ccc(C(=O)O)cc2)Oc2ccc(NS(=O)(=O)c3ccc(Cl)cc3)cc2C1=O
C[C@H]1CN([C@@H](C)CO)C(=O)c2ccccc2-c2ccccc2CO[C@H]1CN(C)Cc1ccc(F)cc1
O=C(NCC[C@H]1CC[C@H](NC(=O)C2CC2)[C@H](CO)O1)c1cc(Cl)cc(Cl)c1
C[C@H](CO)N1C[C@H](C)[C@H](CN(C)Cc2ccc(C(F)(F)F)cc2)Oc2c(NC(=O)c3nc4ccccc4s3)cccc2C1=O
C[C@@H]1CCCCO[C@H](CN(C)S(=O)(=O)c2ccc(Cl)cc2)[C@H](C)CN([C@@H](C)CO)C(=O)c2cc(NS(=O)(=O)c3ccc(F)cc3)ccc2O1
Cc1ccccc1S(=O)(=O)N(C)C[C@H]1OCc2ccccc2-c2c(n(C)c3ccccc23)C(=O)N([C@@H](C)CO)C[C@@H]1C
Cc1ccccc1S(=O)(=O)N[C@H]1CC[C@@H](CCn2cc(Cc3ccccc3)nn2)O[C@H]1CO
C[C@H]1CN([C@@H](C)CO)C(=O)c2c(c3ccccc3n2C)-c2ccccc2CO[C@@H]1CN(C)Cc1ccc2c(c1)OCO2
C[C@H](CO)N1C[C@H](C)[C@H](CN(C)C(=O)Nc2cc(F)ccc2F)Oc2cc(/C=C/c3ccccc3)ccc2S1(=O)=O
Cc1ccc(S(=O)(=O)Nc2ccc3c(c2)C(=O)N([C@@H](C)CO)C[C@H](C)[C@@H](CN(C)C(=O)Nc2ccc(C(F)(F)F)cc2)OCCCC[C@@H](C)O3)cc1
CC(C)NC(=O)N1[C@H](CN(C)C(=O)c2ccccc2)[C@@H](c2ccccc2)[C@@H]1CO
